Sequences and labels used below:
B1: Caulobacter ParB omega fusion; a variant is named by its letters at X, in order, B8GW30 (parent)
chain: MESVVVGEPGMSEGRRGLGRGLSALLGEVDAAPAQAPGEQLGGSREAPIEILQRNPDQPRRTFREEDLEDLSNSIREKGVLQPILVRPSPDTAGEYQIVAGERAWRAAQRAGLKTVPIMVRELDDLAVLEIGIIENVQRADLNVLEEALSYKVLMEKFERTQENIAQTIGKSXSHVANXMRLLXLPDEVQSYLVSGELTAXHARAIAAAADPVALAKQIIEGGLSVRETEALARKAPNLSAGKSKGGRPPRVKDTDTQALESDLSSVLGLDVSIDHRGSTGTLTITYATLEQLDDLCNRLTRGI

In all, about 81,000 sequences were measured (“one-hybrid fitness for binding NBS DNA”: median about -0.1, highest 2% from about 0.36 on). This is one part of a sample in which the highest values are shown more often than they occur.

Variants of B1 are the subject of the assay. The assay can be described thus: one-hybrid fitness for binding NBS DNA (the Noc-binding site; scaled: cognate 1, non-cognate 0); higher = stronger binding. Particulars: with NBS DNA site. In a few lines:
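Caulobacter ParB libraries with four specificity codons randomised were screened by bacterial one-hybrid selection in the E. coli USO strain, using a HIS3 reporter whose site lies 19 bp from the promoter. Selection ran for 48 hours at 37°C on M9 lacking histidine, with 0.1 mM IPTG and 5 mM 3-AT. Plasmids were Illumina-sequenced before and after selection, three replicate libraries were pooled, and variants with under 10 reads were dropped. Fitness is the log change in each variant's read ratio to wild type, rescaled against the cognate and non-cognate sites.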
For the variant QQKC, the “one-hybrid fitness for binding NBS DNA” value came out at 0.449. Next, QQNC: 0.265; QQKG: 0.437.

As to QQKY, the “one-hybrid fitness for binding NBS DNA” value was determined as 0.63. Regarding QQDY, the “one-hybrid fitness for binding NBS DNA” value was not above 0.2. The result for QQVG reads not above 0.2; that for QQFC, not above 0.2. Next, QQRC: 0.455. Next, RRWI: 0.2. As for GLIT, the “one-hybrid fitness for binding NBS DNA” value is not above 0.2.

On to LTTA, for which the “one-hybrid fitness for binding NBS DNA” value is not above 0.2.

For the variant AREP, the “one-hybrid fitness for binding NBS DNA” value was not above 0.2.

On to GRTD, for which the “one-hybrid fitness for binding NBS DNA” value is not above 0.2. For the variant PMHT, the “one-hybrid fitness for binding NBS DNA” value is not above 0.2. On to PPTR, for which the “one-hybrid fitness for binding NBS DNA” value was not above 0.2. Next, KSNL: not above 0.2. THKH: the “one-hybrid fitness for binding NBS DNA” value was not above 0.2. The result for WPSG reads not above 0.2. Regarding GFYT, the “one-hybrid fitness for binding NBS DNA” value is not above 0.2. As to QQRM, the “one-hybrid fitness for binding NBS DNA” value is 0.459. The result for QQRY reads 0.597; that for NQKS, not above 0.2.

Take QQVS: the “one-hybrid fitness for binding NBS DNA” value stood at 0.33. On to QQFM, for which the “one-hybrid fitness for binding NBS DNA” value is not above 0.2. QQKS: the “one-hybrid fitness for binding NBS DNA” value came to 0.714.

QQKN: the “one-hybrid fitness for binding NBS DNA” value stood at 0.464. The result for QQFY reads not above 0.2; that for QQYM, not above 0.2; that for QQYY, not above 0.2. On to TWEG, for which the “one-hybrid fitness for binding NBS DNA” value is not above 0.2. PTGW: the “one-hybrid fitness for binding NBS DNA” value was not above 0.2.

With RYQK, the “one-hybrid fitness for binding NBS DNA” value was not above 0.2. KVTF: the “one-hybrid fitness for binding NBS DNA” value is not above 0.2. The result for WKWG reads not above 0.2; that for DWIC, not above 0.2.

For LTTQ, the “one-hybrid fitness for binding NBS DNA” value is not above 0.2. The result for SPPV reads not above 0.2; that for QQRG, 0.407; that for QQKK, 0.506.

On to QQPK, for which the “one-hybrid fitness for binding NBS DNA” value is not above 0.2. On to QQKM, for which the “one-hybrid fitness for binding NBS DNA” value turned out to be 0.476. Consider QQYG, for which the “one-hybrid fitness for binding NBS DNA” value was not above 0.2. Next, QQAK: not above 0.2; QQDM: not above 0.2; QQDK: not above 0.2. Next, QQVM: not above 0.2. The result for QQDG reads not above 0.2. For QQYK, the “one-hybrid fitness for binding NBS DNA” value is not above 0.2. Consider QQRK, for which the “one-hybrid fitness for binding NBS DNA” value was found to be 0.499. ASHP: the “one-hybrid fitness for binding NBS DNA” value was not above 0.2. As for HWMG, the “one-hybrid fitness for binding NBS DNA” value was not above 0.2.

For ITPE, the “one-hybrid fitness for binding NBS DNA” value was not above 0.2.

With GQNS, the “one-hybrid fitness for binding NBS DNA” value was not above 0.2. The result for TPEF reads not above 0.2; that for IIVG, not above 0.2; that for NNMC, not above 0.2. For the variant QQKD, the “one-hybrid fitness for binding NBS DNA” value came to 0.345.

With QQKH, the “one-hybrid fitness for binding NBS DNA” value worked out at 0.657. Next, QQKP: 0.336. With SQHR, the “one-hybrid fitness for binding NBS DNA” value is not above 0.2. Next, QSRI: 0.338. Next, QCRI: 0.407; QPRI: not above 0.2; QRGI: 0.37.

For the variant IDPI, the “one-hybrid fitness for binding NBS DNA” value was not above 0.2. Turning to QRRI, the “one-hybrid fitness for binding NBS DNA” value came to 0.43.

Take IDNI: the “one-hybrid fitness for binding NBS DNA” value came to 0.591. The result for IDCI reads not above 0.2; that for QCGI, not above 0.2. Regarding QSGI, the “one-hybrid fitness for binding NBS DNA” value is not above 0.2. The result for QRYI reads 0.254; that for QREI, not above 0.2. The result for PDRM reads not above 0.2. Next, MWKT: not above 0.2; DTEY: not above 0.2; DDNC: not above 0.2.

On to PMEV, for which the “one-hybrid fitness for binding NBS DNA” value was not above 0.2. In the case of FFGC, the “one-hybrid fitness for binding NBS DNA” value is not above 0.2.

For the variant MTER, the “one-hybrid fitness for binding NBS DNA” value was not above 0.2.

With QTRI, the “one-hybrid fitness for binding NBS DNA” value amounted to 0.478. Next, QRNI: 0.403. The result for QCNI reads not above 0.2; that for QTYI, not above 0.2. QTDI: the “one-hybrid fitness for binding NBS DNA” value was not above 0.2.

Turning to QRDI, the “one-hybrid fitness for binding NBS DNA” value is not above 0.2. For HLFS, the “one-hybrid fitness for binding NBS DNA” value was not above 0.2. Next, RRGS: 0.55; RRGM: 0.237. The result for RRGN reads 0.324.

For the variant RRGP, the “one-hybrid fitness for binding NBS DNA” value was not above 0.2. In the case of RRGD, the “one-hybrid fitness for binding NBS DNA” value is not above 0.2. Next, RRGH: 0.44. Next, PPPL: not above 0.2; GQQS: not above 0.2; RDPN: not above 0.2.

Consider DGTL, for which the “one-hybrid fitness for binding NBS DNA” value is not above 0.2.

In the case of SCPT, the “one-hybrid fitness for binding NBS DNA” value is not above 0.2.

RTKR: the “one-hybrid fitness for binding NBS DNA” value was determined as 0.866. For the variant RTVR, the “one-hybrid fitness for binding NBS DNA” value stood at 0.416. The result for RTKG reads 0.223; that for RTKM, 0.303. As to WTEY, the “one-hybrid fitness for binding NBS DNA” value is not above 0.2. Next, YTWG: not above 0.2. Consider PYNR, for which the “one-hybrid fitness for binding NBS DNA” value is not above 0.2.

As for QHIS, the “one-hybrid fitness for binding NBS DNA” value came out at 0.258. Next, QPQS: not above 0.2; QHQN: not above 0.2. The result for QMQH reads not above 0.2. Next, QMQS: 0.394; QSQS: 0.36. In the case of QMQP, the “one-hybrid fitness for binding NBS DNA” value is not above 0.2. With QHQS, the “one-hybrid fitness for binding NBS DNA” value came to 0.394. Take QCQS: the “one-hybrid fitness for binding NBS DNA” value stood at 0.448. The result for CTNW reads not above 0.2; that for LAHD, not above 0.2. With LHIV, the “one-hybrid fitness for binding NBS DNA” value was not above 0.2. Regarding RRMY, the “one-hybrid fitness for binding NBS DNA” value is 0.338.

As to RKMM, the “one-hybrid fitness for binding NBS DNA” value was not above 0.2. The result for RCMT reads 0.492. The result for RSMT reads 0.305; that for RTMT, 0.491; that for RFMT, not above 0.2.

Regarding RPMT, the “one-hybrid fitness for binding NBS DNA” value was not above 0.2. Next, RKMT: 0.587. Consider RTMK, for which the “one-hybrid fitness for binding NBS DNA” value was not above 0.2. Next, RTMG: not above 0.2; RRMT: 0.776; RRMM: 0.221. As to PHSL, the “one-hybrid fitness for binding NBS DNA” value is not above 0.2.

On to GMRS, for which the “one-hybrid fitness for binding NBS DNA” value was not above 0.2. With SYNI, the “one-hybrid fitness for binding NBS DNA” value is not above 0.2. Next, EIAA: not above 0.2. As for WPVG, the “one-hybrid fitness for binding NBS DNA” value is not above 0.2.

As to AYDR, the “one-hybrid fitness for binding NBS DNA” value was not above 0.2. Next, PHAW: not above 0.2; RMGF: not above 0.2; RMSG: not above 0.2. The result for RMQP reads not above 0.2; that for RMLT, 0.347. Next, RMST: 0.483. As to RMRT, the “one-hybrid fitness for binding NBS DNA” value came to 0.633. The result for RMSK reads not above 0.2. As to RMGK, the “one-hybrid fitness for binding NBS DNA” value was not above 0.2.

On to RMGT, for which the “one-hybrid fitness for binding NBS DNA” value is 0.432. The result for RMQD reads not above 0.2; that for RMQT, 0.371; that for RMIT, 0.253. NYTS: the “one-hybrid fitness for binding NBS DNA” value was not above 0.2. The result for GQGC reads not above 0.2. The result for AMCS reads not above 0.2. Next, NVHT: not above 0.2; RMYT: 0.417; RMWT: 0.348.

Regarding RMPT, the “one-hybrid fitness for binding NBS DNA” value was not above 0.2.

Values taken from a collection of fitness landscapes (doi:10.1016/j.celrep.2020.107928).
